High-throughput results: PubChem BioAssay, National Center for Advancing Translational Sciences (NCATS)
An excerpt weighted towards active compounds, which were near 10% of everything screened.
HEK cytotox = cytotoxic compounds in HEK 293 cells. HEK 293 viability, ATP luminescence (CellTiter-Glo), 48-72 h. Potency, µM (series often up to 115 µM), most hits filed as inhibitors. actives 6.6% (n = 94,000). AID 1345083; also: nearly all actives have a fitted effect of over 60% in size
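HEK 293 seeded at 250 cells/well receive compound via pintool. After 48 or 72 hr at 37 degree Celsius, 5% CO2 and 95% humidity, CellTiter-Glo is dispensed and luminescence read following 10 min at room temperature.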
FLuc inh = Photinus pyralis luciferase inhibition. purified P. pyralis luciferase, luminescence, biochemical. Potency, µM (doses to about 115 µM), usual class: inhibitors. actives 2.5% (n = 76,000). AID 1347043; also: nearly all actives have a fitted effect of over 65% in size
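Luminescence read by CCD imaging after purified firefly luciferase (10nM final) was added to substrate buffer holding 10uM D-luciferin and 10uM ATP, pH 7.5, pre-dosed with compound.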
hNpr1 antagonist = blocks ANP-stimulated signaling of human Npr1 receptor. P16066. HEK293 hNpr1 GloSensor cGMP, ANP-stimulated luminescence. Potency, µM (top dose mostly 46.3 µM), hits mostly inhibitors. actives 1.6% (n = 76,000). AID 1347048; calls by dose curve; also: nearly all actives have a fitted effect of over 60% in size
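HEK293 cells stably expressing human Npr1 and cGMP GloSensor pGS-40F, loaded 2 h with 2% GloSensor reagent, given compound 30 min at room temperature. Luminescence read before and 20 min after 0.1 nM hNppA.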
NIH3T3 tox = cytotoxic compounds in NIH 3T3 cells | AID 1345082 | actives 4.3% (n = 94,000) | Potency, µM (titrated, usually from 96.7 µM), hits mostly inhibitors | NIH 3T3 viability, CellTiter-Glo ATP luminescence, 48-72 h; also: nearly all actives have a fitted effect of over 55% in size
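First NIH 3T3 cells are plated at 400 cells/well; next compound is pinned in; then plates incubate 48 or 72 hr at 37 °C; finally CellTiter-Glo is added and luminescence read after 10 min.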
GPT2 inhibitor = inhibitors of human GPT2 alanine aminotransferase; Q8TD30; Recombinant GPT2, coupled pyruvate oxidase/HRP Amplex Red fluorescence; Potency, µM (highest dose often 57.7 µM), usual class: inhibitors; actives 0.25% (n = 100,000); AID 1671188; also: nearly all actives have a fitted effect of over 60% in size
Target sequence (Q8TD30 whole entry, looked up): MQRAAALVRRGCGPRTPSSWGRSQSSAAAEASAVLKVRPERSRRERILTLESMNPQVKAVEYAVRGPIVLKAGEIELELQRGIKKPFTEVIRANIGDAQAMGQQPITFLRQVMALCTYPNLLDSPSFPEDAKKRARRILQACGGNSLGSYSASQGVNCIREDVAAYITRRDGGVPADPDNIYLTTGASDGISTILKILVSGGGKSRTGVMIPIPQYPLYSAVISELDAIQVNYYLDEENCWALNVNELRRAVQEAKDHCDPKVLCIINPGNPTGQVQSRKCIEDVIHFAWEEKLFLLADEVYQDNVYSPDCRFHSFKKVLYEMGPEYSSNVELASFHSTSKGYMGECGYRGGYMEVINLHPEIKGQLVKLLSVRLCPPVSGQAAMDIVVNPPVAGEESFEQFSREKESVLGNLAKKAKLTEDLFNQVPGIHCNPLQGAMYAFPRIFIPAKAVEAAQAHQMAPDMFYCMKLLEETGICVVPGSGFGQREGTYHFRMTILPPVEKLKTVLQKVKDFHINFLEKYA
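Inhibition is scored from Amplex Red fluorescence generated when pyruvate oxidase and HRP act on pyruvate released by GPT2. Reactions contain 10ng/uL enzyme, 250uM a-KG and 2mM L-alanine and run 30 min at room temperature.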
A number is an active result; i = inactive; ? = inconclusive; nt = no result shown. Unless noted, calls follow the shape of the dose curve; as a rule, active = well fitted curve in the direction sought with a large enough effect; inconclusive = small, poorly fitted or top-dose-only effect, or another doubt; inactive = no such curve, though single readings can be large; an effect the other way counts as inactive or inconclusive.

SMILES | HEK cytotox | FLuc inh | hNpr1 antagonist | NIH3T3 tox | GPT2 inhibitor
CCCn1cc(CNC(=O)c2ccc3c(c2)n(CC)c(=O)c2ccnn23)c(C)n1 | 79µM | i | i | ? | i
C[C@@H]1C(=O)O[C@H]2[C@H]1CC[C@@]1(C)Cc3sc(NC(=O)CCC(=O)O)nc3[C@@H](C)[C@H]21 | i | ? | i | i | i
COc1ccc(CN2C[C@@H]3C[C@@H](C(N)=O)N(C(=O)C(C)C)c4cccc(c43)C2=O)cc1 | i | nt | nt | ? | i
O=C(c1ccccc1)N1CCC(C(=O)N2CCC(N3CCCC3=O)CC2)CC1 | i | nt | nt | i | i
CCN(CC)Cc1cc(-c2nc(C3CCOC3)no2)c(-c2ccccc2)o1 (stereo not drawn) | i | i | i | ? | i
Cc1cc(C)cc(N2CCN(Cc3cn(-c4ccccc4)nn3)CC2=O)c1 | ? | i | i | i | i
COc1ccccc1N1CCCc2ncc(C(=O)N3CCCC[C@@H]3Cc3ccccc3)cc21 | ? | i | i | ? | i
Cc1ccc(-c2ccccc2CN2CCC(C(=O)NCC3CC3)CC2)cc1Cl | 35µM | nt | nt | ? | nt
Cn1cc(CN[C@H]2[C@H](O)[C@H](O)C[C@@H]2c2cccnc2)c2ccccc21 | 100µM | i | i | ? | ?
NC[C@H]1O[C@H](Cc2cc(-c3ccc(F)cc3)on2)CC[C@@H]1O | ? | 35µM | 14µM | i | i
O=C(c1noc(-c2ccc(F)cc2)n1)N1CCN(c2ccccc2)CC1 | ? | 40µM | i | i | i
O=C1CCN(CC(O)Cc2ccccc2)c2cc3c(cc2CN1Cc1ccccc1)OCO3 (stereo not drawn) | 40µM | nt | nt | ? | nt
COc1ccccc1CC(=O)N1CCCc2ncc(C(=O)Nc3cccc(Cl)c3)cc21 | 56.2µM | i | ? | ? | i
O=C1[C@@H]2C[C@@H](O)CN2C2(CN(Cc3ccccn3)C2)C(=O)N1Cc1ccccc1Cl | i | i | i | ? | ?
CN(C)C(=O)c1cc(-c2ccc(Cl)cc2Cl)c2cnn(C)c2n1 | i | nt | nt | i | i
COC(=O)CNC(=O)c1cc(-c2ccc([S+](C)(=O)[O-])cc2)nc2c1cnn2C | i | nt | nt | i | i
O=C(c1ccc(C(F)(F)F)cc1)N1CCC2(CC1)CC(c1cccc(C(F)(F)F)c1)=NO2 | 39.8µM | i | i | ? | i
COc1ccccc1-c1cccc(CN2CCCC(C(=O)NCc3ccccc3)C2)c1 (stereo not drawn) | 11.2µM | nt | nt | ? | i
COc1cccc(CN2Cc3cc(NC(=O)c4ccc([N+](=O)[O-])cc4)ccc3OCC2=O)c1OC | 40µM | i | ? | ? | i
CCCCN(Cc1ccccc1)Cc1nc(-c2ccc(C(=O)OC)cc2)no1 | i | 8.91µM | i | i | i
COc1ccc(F)cc1-c1ccc(CN2CCCCC2C(=O)N2CCc3ccccc3C2)cc1 (stereo not drawn) | 32µM | nt | nt | 40µM | nt
Cc1ccc(C(=O)NC2CCCN(c3cc(-c4ccc(F)cc4)[nH]n3)C2)cn1 (stereo not drawn) | 20µM | ? | i | i | ?
COc1ccc(CC2CCOC3(CCN(C(=O)c4ccco4)CC3)C2)cc1 (stereo not drawn) | 50.1µM | nt | nt | ? | i
COc1ccc(C(=O)N2CCOCC3(CN(Cc4ccccc4)C3)C2)cc1 | 10µM | i | i | ? | i
CC(C)CNC(=O)N1CCCCCCN(C)C(=O)[C@@H]2CCC[C@@H]21 | i | i | i | i | i
SMILES | HEK cytotox | FLuc inh | hNpr1 antagonist | NIH3T3 tox | GPT2 inhibitor
O=C(NCc1cccnc1Oc1ccc(F)cc1F)c1cc(C2CC2)[nH]n1 | 8.9µM | i | i | ? | i
COc1ccc(-c2ccc3ncc(Nc4ccncc4)n3n2)cc1OC | 79µM | i | i | 35µM | i
C=CCNC(=O)Nc1nc2c(s1)C[C@]1(C)CC[C@@H]3[C@H](OC(=O)[C@H]3C)[C@H]1[C@@H]2C | ? | 16µM | i | i | i
O=C(NCCc1ccccc1)C1CCN(c2nccc(Nc3ccccc3F)n2)CC1 | ? | nt | nt | ? | i
CC(=O)N1CCC2(CC1)CC(c1cccc(C(F)(F)F)c1)=NO2 | i | nt | nt | i | nt
CN(C)CCNC(=O)c1nc2nc(-c3ccccc3)c(-c3cccc(CO)c3)cc2n1C | ? | i | i | ? | i
O=C(Nc1nccs1)[C@@H]1C[C@H](c2ccc(F)cc2)N(Cc2ccccc2Cl)C1 | ? | i | i | 32µM | i
Cc1noc2c(NCc3ccncc3)cc(-c3ccc(Cl)cc3)nc12 | ? | i | i | 44.7µM | i
COCCn1c(C)cc(C(=O)N2C[C@@H](CO)[C@H](c3ccccn3)C2)c1C | i | i | i | i | i
O=[S+]1([O-])NCC2(CCN(Cc3cccc4ccccc34)CC2)Nc2ccccc21 | ? | i | i | ? | i
Cc1c(-c2ccccc2F)[nH]c2ccc(CNS(=O)(=O)C3CC3)cc12 | 35µM | ? | ? | ? | ?
